The values that follow come from PubChem BioAssay.

The structures appear in SMILES notation.

For assay [1], the target named is Tumor necrosis factor receptor superfamily member 10B (Homo sapiens) (UniProt O14763). Nature of the assay: viability loss of caspase-8 NB7 cells with TRAIL – with/without TRAIL, luminescence panel, confirmation (AID 651596). The conditions noted are these: NB7 neuroblastoma + caspase-8, TRAIL sensitization, NB7 Caspase-8, with TRAIL, mean of runs, at 10 µM, stronger effect = higher value.

Assay in assay [2]: as above
The settings on record: NB7 neuroblastoma + caspase-8, without TRAIL, NB7 Caspase-8, without TRAIL, mean of runs, at 10 µM.

Chain of Tumor necrosis factor receptor superfamily member 10B (Homo sapiens) (O14763 whole entry, looked up): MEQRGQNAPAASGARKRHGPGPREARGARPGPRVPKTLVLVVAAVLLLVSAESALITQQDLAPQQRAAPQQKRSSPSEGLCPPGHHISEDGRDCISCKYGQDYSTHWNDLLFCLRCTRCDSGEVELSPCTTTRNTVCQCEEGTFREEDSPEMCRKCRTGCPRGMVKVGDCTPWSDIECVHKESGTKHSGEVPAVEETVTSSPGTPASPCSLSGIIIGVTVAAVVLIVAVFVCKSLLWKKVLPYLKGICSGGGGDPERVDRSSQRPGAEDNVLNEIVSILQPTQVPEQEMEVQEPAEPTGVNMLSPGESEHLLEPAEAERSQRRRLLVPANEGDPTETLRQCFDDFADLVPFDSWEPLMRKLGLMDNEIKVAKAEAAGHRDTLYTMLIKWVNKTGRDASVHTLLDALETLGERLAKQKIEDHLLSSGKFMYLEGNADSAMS

Turning to `O=C(Nc1ccc(Cl)cn1)c1ccc2c(Cl)c3c(nc2c1)CCC3`, the results for the activity in assay [1] and in assay [2] were 56.8% and 56.3%, respectively.

In the case of `CCOC(=O)Cc1csc(NC(=O)c2cc3c(s2)CCCC3)n1`, the activity came out at 56.7% in assay [1] and 58.8% in assay [2].

Regarding `O=C(N/N=C/c1cccc([N+](=O)[O-])c1)c1ccc2c(c1)OCCO2`, the results for the activity in assay [1] and in assay [2] were 73.3% and 61.3%, respectively.

As to `Cc1c(P(=S)(c2ccccc2)c2ccccc2)[n+]2ccccc2n1C/C=C/c1ccccc1`, the values for the activity in assay [1] and in assay [2] were 83.3% and 56.9%, respectively.

Take `CCc1ccc(NC(=O)Nc2cccs2)cc1`: the activity in assay [1] came to 59%; in assay [2], 45.9%.

As to `O=C(CCl)N1CCCC1c1ccc2c(c1)OCCO2` (stereo not drawn), the activity in assay [1] turned out to be 95.6%; in assay [2], 97.8%.

Consider `O=C1C(=Cc2ccccc2Cl)CCc2ccccc21`, for which the activity worked out at 62.3% in assay [1] and 51.9% in assay [2].

`CCCCn1c(=O)[nH]c(=O)c2c1nc(Cn1ncc(Cl)c(Cl)c1=O)n2CCC`: the activity in assay [1] was 98.7%; in assay [2], 99%.

With `COc1ccc(-c2cc3ccccc3cn2)cc1`, the activity in assay [1] worked out at 57.4%; in assay [2], 54.3%.

For the molecule `COC(=O)CSc1nc2cc(OC)ccc2cc1C#N`, the activity in assay [1] was determined as 75.6%; in assay [2] it was 70%.

For the molecule `CC(C)CC(N)c1csc(NC(=O)c2cc(C(C)(C)C)nn2Cc2ccccc2)n1` (stereo not drawn), the activity turned out to be 70% in assay [1] and 92.4% in assay [2].

For the molecule `O=C(Nc1ccc2c(c1)OCCO2)Nc1ccc2c(c1)OCO2`, the activity in assay [1] worked out at 81.4%; in assay [2], 79.5%.

As to `COc1ccc(/C=C/c2nc3ccccc3n2Cc2ccccc2OC)cc1`, the activity in assay [1] was 78.5%; in assay [2], 67.7%.

For `NC(Cc1ccc(Cl)cc1)c1csc(NC(=O)NCC2CCCCC2)n1` (stereo not drawn), the activity was determined as 58.4% in assay [1] and 88.1% in assay [2].

As to `COC(=O)c1ccc2c(c1)C(C)(C)C(/C=C/c1ccc(OC)c(OC)c1OC)=[N+]2C`, the activity stood at 73.8% in assay [1] and 68.9% in assay [2].

With `O=C(/C=C/c1cccc(F)c1)N1CCc2ccccc21`, the activity worked out at 55.1% in assay [1] and 52.8% in assay [2].

Regarding `Cc1ccc2nc(NC(=S)NC(=O)c3ccco3)sc2c1`, the results for the activity in assay [1] and in assay [2] were 77.9% and 62.9%, respectively.

In the case of `S=C(Nc1ccc(Cl)cc1)c1nc2ccccc2[nH]1`, the activity was found to be 60.6% in assay [1] and 65.9% in assay [2].

Turning to `CCCCCCCCCCn1ccc(=N)cc1`, the values for the activity in assay [1] and in assay [2] were 84% and 68.3%, respectively.

For the molecule `O=C1c2ccc(Cl)cc2S(=O)(=O)c2cccc(C(=O)N3CCN(c4ccc(Cl)cn4)CC3)c21`, the activity in assay [1] is 94.8%; in assay [2], 83.5%.

On to `C/C(=N\NC(=O)c1nn(C)c(C)c1Br)c1cccc(NC(=O)c2ccc(F)cc2)c1`, for which the activity in assay [1] came out at 46%; in assay [2] it was 50.5%.

Regarding `COc1ccc(C)cc1NC(=O)CN(Cc1nnc(-c2ccc(Cl)cc2)o1)C1CCCC1`, the activity is 76.7% in assay [1] and 92% in assay [2].

Regarding `COc1ccc2oc(C(=O)Nc3nc4ccccc4[nH]3)c(C)c2c1`, the activity in assay [1] was determined as 89.7%; in assay [2], 85.3%.

For `COc1ccc2nc(NN=C(C)c3ccccn3)cc(C)c2c1`, the activity in assay [1] came to 74%; in assay [2], 80.1%.

For the molecule `CC(=O)n1cc(N(C(=O)CCl)c2ccc(Cl)cc2)c2ccccc21`, the activity was 98.5% in assay [1] and 98.9% in assay [2].

In the case of `CC(C)Cc1ccc(C(C)CC2=CCC(CN(C)C)C2=O)cc1` (stereo not drawn), the values for the activity in assay [1] and in assay [2] were 86.2% and 91.8%, respectively.

Take `Cc1ccc(-c2cc(C(=O)N/N=C/c3ccc([N+](=O)[O-])o3)c3ccccc3n2)o1`: the activity amounted to 83.8% in assay [1] and 73.7% in assay [2].

As to `CCOc1ccc(/C=N/NC(=O)c2ccccc2NC(=O)c2ccc(OC)cc2)cc1`, the figures for the activity in assay [1] and in assay [2] were 72.6% and 57.7%, respectively.

In the case of `c1ccc2nc(-c3nc4ccccc4o3)ccc2c1`, the activity was 79.6% in assay [1] and 76% in assay [2].

For the molecule `O=C(Nc1nc2ccccc2[nH]1)c1ccccc1O`, the activity worked out at 63.1% in assay [1] and 65.9% in assay [2].

Consider `CCc1ccc(/C=N/Nc2ncnc3nc[nH]c23)cc1`, for which the activity came to 47.1% in assay [1] and 41.7% in assay [2].

Take `N/C(Cc1ccc(Cl)cc1)=N\OC(=O)c1ccc2ccccc2c1`: the activity in assay [1] turned out to be 98.5%; in assay [2] it was 95%.

In the case of `O=C(NO)c1cc(OCC(F)(F)F)ccc1OCC(F)(F)F`, the activity came to 51.1% in assay [1] and 71.4% in assay [2].

For `CCCCCCCC(=O)Nc1ccc(C(=O)N/N=C/c2cccc([N+](=O)[O-])c2)cc1`, the figures for the activity in assay [1] and in assay [2] were 69.3% and 75.9%, respectively.

Take `Cc1ccc(-c2cn3cc([N+](=O)[O-])ccc3n2)cc1`: the activity amounted to 50.9% in assay [1] and 41.5% in assay [2].

Turning to `c1c2c(cc3sc(N4CCOCC4)nc13)OCCO2`, the values for the activity in assay [1] and in assay [2] were 66.8% and 75%, respectively.

With `O=C(Cn1ncc(Cl)c(Cl)c1=O)c1ccc(Cl)cc1`, the activity came to 99.7% in assay [1] and 99.6% in assay [2].

As for `Nc1nc(N)c2cc(S(=O)(=O)c3cccc(C(F)(F)F)c3)ccc2n1`, the activity came to 60.4% in assay [1] and 76.5% in assay [2].

As to `O=C(Nc1ccc(N2CCCC2)c(Cl)c1)c1ccco1`, the figures for the activity in assay [1] and in assay [2] were 43.3% and 27%, respectively.

`Cc1ccc(C2CC2c2n[nH]c(=S)n2-c2ccc(Cl)cc2)cc1` (stereo not drawn): the activity amounted to 63% in assay [1] and 45.3% in assay [2].

In the case of `COc1cc(OC)cc(C(=O)Nc2ccc3c(c2)OCCO3)c1`, the activity was 47.1% in assay [1] and 43.8% in assay [2].

On to `CC(C)(C)OC[C@H](NC(=O)c1[nH]cnc1C(=O)Nc1ccccc1F)C(=O)OC(C)(C)C`, for which the activity in assay [1] came out at 55.4%; in assay [2], 59.2%.

`CC1(C)N=C(N)N=C(N)N1CCCCc1ccccc1`: the activity in assay [1] came to 63.6%; in assay [2] it was 68.3%.

As for `CCOc1ccc(C(=O)Nc2cc(C)c3c(=O)oc4ccccc4c3n2)cc1`, the activity in assay [1] is 61.2%; in assay [2], 62.1%.
